From PubChem BioAssay (NCATS)
Results filed as inconclusive are left out. Calls of active or inactive are those of the source. Unless noted, calls follow the shape of the dose curve; as a rule, active = well fitted curve in either direction with a large enough effect (not every such curve was filed as active); inconclusive = small, poorly fitted or top-dose-only effect, or another doubt; inactive = flat fitted curve, though single readings scatter.

Legend:
[1] = AP1 Signaling Pathway (AID 357); conditions: ME-180 AP-1-bla reporter, EGF-induced, beta-lactamase ratio, 5 h; at 17.2 µM (top of the series) unless noted; also: % is scaled to controls: 0 for no effect and ±100 for the full control effect
How it was run: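 Modulation of EGF-driven AP-1 transcription was assessed with a beta-lactamase reporter in ME-180 cells. Compound and EC50 EGF were co-incubated 5 hours at 37 °C before 2.5-hour CCF4 loading at room temperature and dual-emission reading.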

[2] = NFAT Signaling Pathway (AID 444); conditions: Jurkat NFAT-bla M1, carbachol, beta-lactamase ratio, 5 h; at 17.2 µM (top of the series) unless noted;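 also: carbachol stimulus at about its EC50 of 1 µM final; % is scaled to controls: 0 for no effect and ±100 for the full control effect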
How it was run: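 Jurkat cells carrying an NFAT-driven β-lactamase reporter and co-transfected muscarinic M1 receptor were treated with compound plus carbachol (1 uM final, an EC50 level) for 5 h at 37 °C. CCF4 loading followed for 1 h at RT; 460/530 nm ratio gave %activity.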

[3] = Stat Signaling Pathway (AID 446); conditions: ME-180 (cervical carcinoma) SIE beta-lactamase reporter, IL-6 stimulated, 5 h; at 17.2 µM (top of the series) unless noted;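 also: ME-180 cervical cancer cells given 40 pM IL-6 alongside compound; SIE-controlled beta-lactamase reporter measured as 460/530 nm FRET emission ratio; % is scaled to controls: 0 for no effect and ±100 for the full control effect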
How it was run: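 IL-6/STAT signaling read in ME-180 cells via an SIE beta-lactamase reporter. Stimulus was 40 pM IL-6 (its AC50) for 5 hrs, so both activation and inhibition register.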

[4] = target: Glucocorticoid receptor (Homo sapiens) (UniProt P04150); assay: GR-GFP Redistribution (AID 450;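 active = compounds whose dose series gives a full or clear partial fitted curve of increased nuclear translocation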; also: potency is read from the fitted curve at half-maximal effect)
Chain of Glucocorticoid receptor (Homo sapiens) (P04150 whole entry, looked up): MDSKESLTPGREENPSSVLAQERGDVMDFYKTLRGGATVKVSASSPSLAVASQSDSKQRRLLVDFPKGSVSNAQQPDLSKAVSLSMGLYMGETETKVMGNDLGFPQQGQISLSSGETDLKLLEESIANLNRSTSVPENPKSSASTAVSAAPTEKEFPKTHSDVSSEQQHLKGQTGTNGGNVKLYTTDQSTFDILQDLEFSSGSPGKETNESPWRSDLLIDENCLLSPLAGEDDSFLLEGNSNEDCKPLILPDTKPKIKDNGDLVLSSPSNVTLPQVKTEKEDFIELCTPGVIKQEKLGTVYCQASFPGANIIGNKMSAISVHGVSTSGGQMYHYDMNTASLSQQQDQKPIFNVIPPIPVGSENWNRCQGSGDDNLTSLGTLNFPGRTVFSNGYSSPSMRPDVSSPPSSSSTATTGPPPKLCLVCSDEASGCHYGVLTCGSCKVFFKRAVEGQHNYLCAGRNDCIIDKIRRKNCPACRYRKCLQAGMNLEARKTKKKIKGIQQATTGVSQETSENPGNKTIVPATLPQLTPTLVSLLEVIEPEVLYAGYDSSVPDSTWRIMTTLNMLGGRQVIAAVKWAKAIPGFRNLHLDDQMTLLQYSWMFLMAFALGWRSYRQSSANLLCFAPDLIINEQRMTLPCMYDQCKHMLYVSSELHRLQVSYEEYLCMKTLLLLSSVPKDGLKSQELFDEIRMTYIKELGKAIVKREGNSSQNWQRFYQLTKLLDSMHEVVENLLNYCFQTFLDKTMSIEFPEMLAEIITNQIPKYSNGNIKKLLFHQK

O=C1CCC(=O)N1c1nc2n(n1)C(c1ccccc1)C=C(c1ccc(Br)cc1)N2 (centres undefined)
inactive: activity change, negative = inhibition [1] -22.1% | activity change, negative = inhibition [2] 3.81% | activity, negative = inhibition [3] -13.7% | Potency [4] > 20.6 µM

Cc1c(C(=O)O)sc(=S)n1-c1ccccc1
inactive: activity change, negative = inhibition [1] 11% | activity change, negative = inhibition [2] 2.74% | activity, negative = inhibition [3] 4.36% | Potency [4] > 20.6 µM

CC(=O)Nc1cnc2ccccc2n1
inactive: activity change, negative = inhibition [1] 2.26% | activity change, negative = inhibition [2] -13.5% | activity, negative = inhibition [3] 7.01% | Potency [4] > 20.6 µM

Cc1csc(SCCn2c(Br)nc3c2c(=O)[nH]c(=O)n3C)n1
inactive: activity change, negative = inhibition [1] 1.52% | activity change, negative = inhibition [2] 4.32% | activity, negative = inhibition [3] 1.99% | Potency [4] > 20.6 µM

CCCOc1ccc(/C(O)=C2/C(=O)C(=O)N(CCCn3ccnc3)C2c2cccs2)cc1 (centres undefined)
inactive: activity change, negative = inhibition [1] -14.1% | activity change, negative = inhibition [2] 2.88% | activity, negative = inhibition [3] 6% | Potency [4] > 20.6 µM

N#CCc1nc2c3c4c(sc3ncn2n1)CCCC4
inactive: activity change, negative = inhibition [1] -0.68% | activity change, negative = inhibition [2] -9.45% | activity, negative = inhibition [3] 5.72% | Potency [4] > 20.6 µM

Cc1nnc(N2CCOCC2)c2ccccc12
inactive: activity change, negative = inhibition [1] 5.51% | activity change, negative = inhibition [2] 6.76% | activity, negative = inhibition [3] 5.08% | Potency [4] > 20.6 µM

COc1cccc(N2CCN(c3ncnc4c3[nH]c3ccc(F)cc34)CC2C)c1 (centres undefined)
inactive: Potency [4] > 20.6 µM
active: activity change, negative = inhibition [1] -121% | activity change, negative = inhibition [2] -137% | activity, negative = inhibition [3] -104%

N#Cc1nc(-c2cccs2)oc1NCCN1CCOCC1
inactive: activity change, negative = inhibition [1] -3.9% | activity change, negative = inhibition [2] -7.03% | activity, negative = inhibition [3] 5.17% | Potency [4] > 20.6 µM

CCOc1ccc(C2/C(=C(/O)c3ccc(OC)cc3)C(=O)C(=O)N2c2cc(C)on2)cc1OC (centres undefined)
inactive: activity change, negative = inhibition [1] -11.1% | activity change, negative = inhibition [2] -0.187% | activity, negative = inhibition [3] -9.83% | Potency [4] > 20.6 µM

COc1cc(-c2nn3c(C4CCCCC4)nnc3s2)cc(OC)c1OC
inactive: activity change, negative = inhibition [1] -16.1% | activity change, negative = inhibition [2] 10.4% | activity, negative = inhibition [3] 0.0449% | Potency [4] > 20.6 µM

CCCn1nnc(NC(=O)c2cc(Br)cc(Br)c2OC)n1
inactive: activity change, negative = inhibition [1] -4.03% | activity change, negative = inhibition [2] -11.1% | activity, negative = inhibition [3] -4.41% | Potency [4] > 20.6 µM

O=C(O)c1ccc(C2CCCCC2)cn1
inactive: activity change, negative = inhibition [1] 12.7% | activity change, negative = inhibition [2] -13.3% | activity, negative = inhibition [3] 15.1% | Potency [4] > 20.6 µM

O=S(=O)(NCc1cccnc1)c1cccc2nsnc12
inactive: activity change, negative = inhibition [1] 6.05% | activity change, negative = inhibition [2] -11.1% | activity, negative = inhibition [3] 4.09% | Potency [4] > 20.6 µM

Cc1nc(N2CCOCC2)c(C#N)c2c1COC(C)(C)C2
inactive: activity change, negative = inhibition [1] 0.635% | activity change, negative = inhibition [2] 2.49% | activity, negative = inhibition [3] 7.32% | Potency [4] > 20.6 µM

CCCCN(C(=O)CCC(=O)O)C1CC(=O)N(c2ccc(OCCC)cc2)C1=O (centres undefined)
inactive: activity change, negative = inhibition [1] 0.952% | activity change, negative = inhibition [2] -3.79% | activity, negative = inhibition [3] 5.12% | Potency [4] > 20.6 µM

CCOC(=O)CC(=O)CSc1nc(N)c(C#N)c(-c2ccc(F)cc2)c1C#N
inactive: activity change, negative = inhibition [1] -26.2% | activity change, negative = inhibition [2] 7.66% | activity, negative = inhibition [3] -17.8% | Potency [4] > 20.6 µM

CCCSc1nc(C)c(CC(=O)OCC)c(=O)[nH]1
inactive: activity change, negative = inhibition [1] -4.57% | activity change, negative = inhibition [2] -4.22% | activity, negative = inhibition [3] -2.57% | Potency [4] > 20.6 µM

O=C1N[C@@H](Cc2cnc[nH]2)C(=O)N2CCC[C@@H]12
inactive: activity change, negative = inhibition [1] 15.2% | activity change, negative = inhibition [2] -19.2% | activity, negative = inhibition [3] 4.85% | Potency [4] > 20.6 µM

CC(C)c1cc(NCCCN2CCOCC2)n2c(nc3ccccc32)c1C#N
inactive: activity change, negative = inhibition [1] -14.3% | activity change, negative = inhibition [2] -9.44% | activity, negative = inhibition [3] 0.608% | Potency [4] > 20.6 µM

Cc1ccc(C2C(C(=O)c3cc4ccccc4o3)=C(O)C(=O)N2CCN(C)C)o1 (centres undefined)
inactive: activity change, negative = inhibition [1] -1.56% | activity change, negative = inhibition [2] -18.1% | activity, negative = inhibition [3] -0.311% | Potency [4] > 20.6 µM

CN1CCN(CCCCOc2ccc(F)cc2)CC1
inactive: activity change, negative = inhibition [1] 10.9% | activity change, negative = inhibition [2] -9.28% | activity, negative = inhibition [3] -0.445% | Potency [4] > 20.6 µM

C=CCNc1nc(-c2ccc(O)c(C(N)=O)c2)cs1
inactive: activity change, negative = inhibition [1] -14.5% | activity change, negative = inhibition [2] 25.2% | activity, negative = inhibition [3] -12.3% | Potency [4] > 20.6 µM

CN1C(=O)c2c(sc3c2CCCC3)NC1c1ccccc1O (centres undefined)
inactive: activity change, negative = inhibition [1] -12.2% | activity change, negative = inhibition [2] -10.9% | activity, negative = inhibition [3] -25.9% | Potency [4] > 20.6 µM

Cc1ccc(-n2c(N)c(C(N)=O)sc2=S)cc1
inactive: activity change, negative = inhibition [1] 6.9% | activity change, negative = inhibition [2] 9.14% | activity, negative = inhibition [3] -24.5% | Potency [4] > 20.6 µM

CC1(C)Cc2c(sc3nc4n(c(=N)c23)CCC4)CO1
inactive: activity change, negative = inhibition [1] -5.14% | activity change, negative = inhibition [2] -4.64% | activity, negative = inhibition [3] 4.33% | Potency [4] > 20.6 µM
